High-throughput results (PubChem)
A selection: hits, their analogues and other compounds. The true share with any hit is near 1.1%.
PKA-R1A activ: PKA-R1A complex activation; P00514+P68181; PKA-R1A dissociation, Cy5-IP20 fluorescence polarization; scaled: DMSO 0%, 113 µM cGMP 100%; activation, % at 11.4 µM; 340,000 compounds, 0.083% hits;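 active means percent activation above the mean of all tested compounds plus 3 SD, cut at about 19% in these data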;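 further: higher means more PKAc released from R1A so a rise in polarization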
PKA-R2B act: activates the human PKA-R2B holoenzyme complex. PKA-R2B holoenzyme dissociation, Cy5-IP20 fluorescence polarization; R2B truncated from residue 108, S112A mutant; 0% DMSO only, 100% 113 µM cGMP. activation, % at 11.4 µM. 340,000 compounds, 0.079% hits;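 active means activation above a cutoff set at the mean over all compounds plus 3 SD, cut at about 18% in these data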;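 further: higher means more holoenzyme dissociation and a rise in polarization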
Target sequence (P31323 whole entry, looked up, other chains not shown, the tested form may be a part): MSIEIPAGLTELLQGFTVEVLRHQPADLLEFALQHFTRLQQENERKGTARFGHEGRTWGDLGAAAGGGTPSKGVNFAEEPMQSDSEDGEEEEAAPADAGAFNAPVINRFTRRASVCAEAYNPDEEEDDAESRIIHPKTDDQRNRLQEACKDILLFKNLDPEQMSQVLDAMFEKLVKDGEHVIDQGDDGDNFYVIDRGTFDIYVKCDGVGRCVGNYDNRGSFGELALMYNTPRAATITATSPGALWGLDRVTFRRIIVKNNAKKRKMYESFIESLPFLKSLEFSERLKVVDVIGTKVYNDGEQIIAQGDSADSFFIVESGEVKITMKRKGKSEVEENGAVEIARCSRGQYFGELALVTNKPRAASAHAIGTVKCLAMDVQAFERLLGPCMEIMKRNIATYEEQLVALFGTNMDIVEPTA
bovine MsrA act: activates bovine MsrA enzyme | purified bovine MsrA, absorbance read-out | AID 602163 | 360,000 compounds, 0.3% hits | activation, % at 10.6 µM; in the data active means activation above about 7.5%;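 further: 0% = vehicle and 100% = reference activator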
MsrA inhibitor: inhibits bovine methionine sulfoxide reductase A; purified bovine MsrA, absorbance read-out; inhibition, % at 15.5 µM; 360,000 compounds, 0.75% hits; in the data active means inhibition above about 4.5%;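 further: 0% = vehicle wells with enzyme and 100% = reference inhibitor wells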
R2B FP artifact: FP assay interference, PKA-R2B counter-screen | shares compounds with PKA-R2B act | FP artifact counterscreen, fluorescence polarization | activation, % at 11.4 µM | 270 compounds, 6% hits; in the data active means activation above about 20%;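 further: Cy5 labelled IP20 peptide probe with compound but no PKA protein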
PKA-R2B act conf: confirmation of human PKA-R2B complex activators | activation, % at 11.4 µM | fluorescence polarization, activation | AID 504797 | shares compounds with PKA-R2B act | 270 compounds, 9% hits; in the data active means activation above about 19%
Target sequence (P31323 whole entry, looked up): as the sequence (P31323 whole entry, looked up, other chains not shown, the tested form may be a part) above
* marks the source's active call; other numbers are inactive results.

Results for Clc1ccc([C@H]2CC3CCC2N3)cn1 (stereo partly drawn) ?
MsrA inhibitor: -1

Results for O=C(NCCN1CCC2(CC1)C(=O)NCN2c1ccccc1)C(c1ccccc1)c1ccccc1 ?
MsrA inhibitor: 1

Results for CCC12CCN(CC3(O)CC3)C(Cc3ccc(O)cc31)C2(C)C (stereo not drawn) ?
MsrA inhibitor: -1

What do the screens show for `N#Cc1ccc2nc(-c3ccc(CN4CCC(n5c(=O)[nH]c6cc(Cl)ccc65)CC4)cc3)c(-c3ccccc3)nc2c1`?
MsrA inhibitor: 1

How did COc1ccc(Cn2c(O)c(/C=N/NC(=O)c3ccccc3)c(=O)[nH]c2=O)cc1 do in these assays?
PKA-R1A activ: 4; PKA-R2B act: 8; bovine MsrA act: -8; MsrA inhibitor: 4.5*

Results for c1ccc2c(c1)-c1cccc3cccc-2c13 ?
PKA-R1A activ: inactive; PKA-R2B act: inactive; bovine MsrA act: 1; MsrA inhibitor: 0

How did CCN(CC)c1ccc(/C=C2/C(=O)NC(=O)N(Cc3ccco3)C2=O)cc1 do in these assays?
PKA-R1A activ: 6; PKA-R2B act: -7; bovine MsrA act: -10; MsrA inhibitor: 4.6*

What do the screens show for `COc1ccc2c3c([nH]c2c1)C(C)=NCC3`?
PKA-R1A activ: -3; PKA-R2B act: 4; bovine MsrA act: 11*; MsrA inhibitor: 4

Results for COC(=O)C1=C(c2ccc(OC(F)(F)F)cc2)C[C@@H]2CC[C@H]1N2C(=O)NCCOc1ccc(OC)cc1 ?
PKA-R1A activ: -5; PKA-R2B act: -11; bovine MsrA act: -1; MsrA inhibitor: 10.0*

How did CC(=O)C1C2c3ccccc3OC1(C)N=c1s/c(=C/c3cnn(C)c3)c(=O)n12 (stereo not drawn) do in these assays?
PKA-R1A activ: -4; PKA-R2B act: -8; bovine MsrA act: -4; MsrA inhibitor: 8.1*

Results for CCOC(=O)c1c(C=O)c2ccccc2n1Cc1ccccc1F ?
PKA-R1A activ: 2; PKA-R2B act: 1; bovine MsrA act: -3; MsrA inhibitor: 4.6*

How did C/C1=C\[C@@H](C)C/C=C/[C@H]2[C@@H]3O[C@]3(C)[C@@H](C)[C@H]3[C@H](Cc4c[nH]c5ccccc45)NC(=O)[C@]32C(=O)/C=C/C(=O)[C@@H]1O do in these assays?
PKA-R1A activ: -8; PKA-R2B act: -5; bovine MsrA act: 8.1*

Results for C=C(COC(C)=O)CC1CC(O)[C@]2(C)OC3CC4OC5C[C@]6(C)O[C@]7(C)CCC8OC9C[C@]%10(C)OC%11C(C)=CC(=O)OC%11CC%10OC9C[C@@H](C)C8OC7CC6O[C@]5(C)C/C=C\C4OC3CC2O1 (stereo partly drawn) ?
PKA-R1A activ: -8; PKA-R2B act: 6; bovine MsrA act: 9.7*

Results for O=C(N/N=C/c1c(O)n(Cc2ccc(F)cc2)c(=O)[nH]c1=O)c1ccccc1O ?
PKA-R1A activ: 1; PKA-R2B act: 0; bovine MsrA act: -7; MsrA inhibitor: 4

Results for O=C(NCCN1CCOCC1)c1ccc(Cl)nc1 ?
PKA-R1A activ: -10; PKA-R2B act: 0; bovine MsrA act: -4; MsrA inhibitor: 0

Results for N#Cc1ccc(NC(=S)N2Cc3ccc(Br)cc3-n3nncc3C2)cc1 ?
MsrA inhibitor: 1

What do the screens show for `CCn1nc(-c2cccs2)nc2c(=O)n(C)c(=O)nc1-2`?
PKA-R1A activ: -1; PKA-R2B act: -5; bovine MsrA act: 59*

How did CC(Cc1ccccc1)N(C)CC1C(=O)C2CCC1C2 (stereo not drawn) do in these assays?
PKA-R1A activ: -12; PKA-R2B act: -3; bovine MsrA act: -1; MsrA inhibitor: -1

What do the screens show for `O=[N+]([O-])c1ccc(NCCCN2CCOCC2)nc1`?
PKA-R1A activ: -13; PKA-R2B act: -2; bovine MsrA act: -10; MsrA inhibitor: 4.6*

What do the screens show for `c1ccc2c(c1)[IH]c1ccccc1-2`?
PKA-R1A activ: 3; PKA-R2B act: -5; bovine MsrA act: -10; MsrA inhibitor: 85*

What do the screens show for `N#CCCn1cc(C=C2C(=O)NC(=O)NC2=O)c(-c2ccccc2)n1`?
PKA-R1A activ: 10; PKA-R2B act: 19*; bovine MsrA act: -4; MsrA inhibitor: 0; R2B FP artifact: 5; PKA-R2B act conf: 2

Results for Cc1cc(O)c2c(c1)C(=O)C13C(=C2O)C(=O)[C@H]2[C@@H](O)[C@@H]1[C@H]1[C@H](O)[C@@H]3C(=O)C3=C(O)c4c(O)cc(C)cc4C(=O)C312 (stereo partly drawn) ?
PKA-R1A activ: 17; PKA-R2B act: 37*; bovine MsrA act: -7

How did C#CCN(C)C(C)Cc1ccccc1 (stereo not drawn) do in these assays?
PKA-R1A activ: -8; PKA-R2B act: 19*; bovine MsrA act: -2; MsrA inhibitor: -1; R2B FP artifact: 1; PKA-R2B act conf: 2

What do the screens show for `O=C(NCCN1CCC2(CC1)C(=O)NCN2c1ccccc1)c1ccc(OC(F)(F)F)cc1`?
MsrA inhibitor: 0

How did CN1CC[C@@H]2CN[C@H](c3ccccc3Br)C[C@@H]21 do in these assays?
MsrA inhibitor: -1

How did O=C(O)c1cccc2c1NC(C(=O)O)C1CC(Sc3ccccc3[N+](=O)[O-])C(Cl)C21 (stereo not drawn) do in these assays?
PKA-R1A activ: 5; PKA-R2B act: 22*; bovine MsrA act: -5; MsrA inhibitor: 2; R2B FP artifact: 24*; PKA-R2B act conf: 15

What do the screens show for `Cc1c(C=O)c2ccccc2n1Cc1ccccc1F`?
PKA-R1A activ: -1; PKA-R2B act: -2; bovine MsrA act: -3; MsrA inhibitor: 2

What do the screens show for `CCc1cc(OC)c(CCN)cc1OC`?
MsrA inhibitor: 0

What do the screens show for `CC(C)C(CN1CCC(C)(c2cccc(O)c2)[C@@H](C)C1)NC(=O)C1Cc2ccc(O)cc2CN1` (stereo partly drawn)?
MsrA inhibitor: -1

What do the screens show for `Cc1ccc(-n2c(O)c(C=NCCN3CCNCC3)c(=O)[nH]c2=S)cc1`?
PKA-R1A activ: -8; PKA-R2B act: -2; bovine MsrA act: -2; MsrA inhibitor: 4.6*

How did COC(=O)C1C2c3ccccc3OC1(C)N=c1s/c(=C/c3cnn(C)c3C)c(=O)n12 (stereo not drawn) do in these assays?
PKA-R1A activ: 6; PKA-R2B act: 5; bovine MsrA act: 1; MsrA inhibitor: 0

How did CCOc1cc(C=O)ccc1O do in these assays?
PKA-R1A activ: -16; PKA-R2B act: -2; bovine MsrA act: -10; MsrA inhibitor: 4.6*

Results for CC1=CC2/C=C(\C)CCC(O)C(O)/C=C/C(=O)C23C(=O)NC(CC(C)C)C3C1C (stereo not drawn) ?
PKA-R1A activ: 3; PKA-R2B act: -3; bovine MsrA act: -1

Results for O=C(N/N=C/c1c(O)n(Cc2ccccc2)c(=O)[nH]c1=O)c1ccccc1O ?
PKA-R1A activ: -16; PKA-R2B act: -7; bovine MsrA act: -8; MsrA inhibitor: 4.6*
